In all, about 6,200 compounds went through this assay and about 2,900 (47%) were called active. The set was probably picked from earlier hits. The list shows a part of the results. A number with no mark means an inactive call. Cut-off read from the data, not from the text of the source: active = inhibition above about 50%; inactive = the rest. Where a SMILES comes first, the peptide text is derived from it. [ ]: non-standard residue; d: D form. Orn = NCCC[CH](N)C(=O)O
Assay: Mycobacterium tuberculosis growth inhibition, primary screen (AID 1259343)
Details: inhibition: at 10 µM, stronger effect = higher value; outcome: 10 uM

Structure (SMILES) | inhibition
CCOc1ccc(-c2ccc(=O)n(Cc3ccccc3)n2)cc1 | 41.1%
O=c1ccc(-c2ccc(F)cc2)nn1Cc1ccc(C(F)(F)F)cc1 | 20%
Cn1c2ccccc2n2c3ncccc3c(=O)c(C#N)c12 | 41.8%
O=C(Cc1cc(-c2ccc(F)cc2F)on1)NCCC1=CCCCC1 | 85.6% (active)
Cc1ccc(-n2nc(C)c3c(=O)c(C(=O)N4c5ccccc5CC4C)c[nH]c32)cc1 (stereo not given) | 54.2% (active)
CNC(=O)NC(=O)COc1ccc(-c2ccccc2)cc1Cl | 40.5%
Fc1cccc(Cl)c1C1Nc2cccc3cccc(c23)N1 | -12.9%
Cc1ccc(NC(=O)c2ccc([N+](=O)[O-])s2)cc1 | 78.9% (active)
CCOC(=O)Cn1c(=NC(=O)c2cc(C)no2)sc2cc(Cl)ccc21 | -4.33%
CN(Cc1ccccc1)c1cccc(-n2ccnc2)n1 | 3.53%
CCCCc1nnc(-c2cc3ccccc3[nH]2)o1 | 18.4%
CCN(CC)c1ccc(N2C(=O)CNC2=S)cc1 | 54.3% (active)
Fc1ccccc1Cc1noc(CN2CCN(c3cccc(C(F)(F)F)c3)CC2)n1 | 34.2%
O=C(Cn1nc(-c2ccc(F)cc2)oc1=O)N1CCSc2ccccc21 | 80.5% (active)
O=S(=O)(Nc1ccc(Cl)c(Cl)c1)c1cccs1 | 20.9%
c1ccc(-c2nnc3n2NC(c2ccc4c(c2)OCO4)S3)cc1 (stereo not given) | -2.01%
Cc1cc(NCCCn2ccnc2)n2ncc(-c3ccc(Cl)cc3)c2n1 | 95.2% (active)
O=C(NS(=O)(=O)C1CCCC1)c1ccc(F)c(F)c1 | 25.9%
c1ccc(-n2nnnc2SCCNc2nc3ccccc3[nH]2)cc1 | 42.9%
O=C(Nc1ccc(Oc2ccccc2F)cc1)C1CCN(C(=O)C2CC23CCC3)CC1 (stereo not given) | 91.3% (active)
O=C(NCc1ccc(OCC2CC2)nc1)c1cccc2cn[nH]c12 | 79.9% (active)
Cc1cc(/C=N\O)c(C)n1-c1ccc(-c2ccccc2)cc1 | 79.1% (active)
CC(C)c1ccc(-c2nnn(CC(=O)c3ccc(O)cc3)n2)cc1 | 55.7% (active)
CCN(C(=O)c1cc(C)c(-c2ccc(F)cc2)s1)C1CCC1 | 24.1%
CC1(C(=O)Nc2ccc(F)c(-n3cccc3)c2)CCOCC1 | 49.2%

Structure (SMILES) | inhibition
COc1ccc(-c2noc(CN3CCC(O)(c4cccc(C(F)(F)F)c4)CC3)n2)cc1 | 56.9% (active)
NC(N)=NCc1ccc(Cl)cc1Cl | 74.4% (active)
Fc1ccc(OCc2noc(-c3cccs3)n2)c(Br)c1 | -15.9%
Fc1ccc(F)c(-c2csc(Nc3ccc4c(c3)OCCO4)n2)c1 | 22.8%
COc1ccc2c(c1)OCc1c-2oc2cc(OC)ccc12 | 81.8% (active)
CC(=O)Nc1ccc(-c2csc(NC(=O)C3Cc4ccccc4O3)n2)c(F)c1 (stereo not given) | 16.7%
COc1cc(NC(=O)C2(c3ccccc3)CC2)c(OC)cc1Cl | 16.5%
O=c1c(Cl)c(Cl)cnn1-c1ccc(N2CCOC(c3ccccc3)C2)c(Cl)c1 (stereo not given) | 16.1%
N#Cc1ccc(NC(=O)NC2CC2c2c(F)cccc2F)cc1 (stereo not given) | 51.6% (active)
COc1c(F)c(F)c(C(=O)C2C(=O)C=C(c3c(F)c(F)c(OC)c(F)c3F)OC2=O)c(F)c1F (stereo not given) | 36.4%
S=C1Nc2ccccc2C2CC=NN12 (stereo not given) | 55.7% (active)
CC(NC(=O)C1=NNC(=O)CC1)C12CC3CC(CC(C3)C1)C2 (stereo not given) | 68% (active)
Nc1ccc(Oc2ccc(Oc3ccc(N)cc3)cc2)cc1 | 72.7% (active)
Fc1ccccc1OCC1CCCN(Cc2nc(CC3CC3)no2)C1 (stereo not given) | 19.6%
CCc1c(C)nc2c(O)cccn2c1=O | 92.4% (active)
CCc1cc(=O)[nH]c(-n2nc(C)cc2NC(=O)C23CC4CC(CC(C4)C2)C3)n1 | 93.6% (active)
Cc1cc(C)n(C(C)CNS(=O)(=O)c2ccc(C)c(C)c2)n1 (stereo not given) | -27.8%
Cc1c(CCCl)c(Cl)n2c(nc3ccccc32)c1C#N | 56.3% (active)
O=S(=O)(Nc1cc(F)ccc1F)c1cccc(Br)c1 | 103% (active)
CCn1cnnc1CN(C)c1ccc(-c2nc(-c3ccccc3F)no2)cn1 | 7.76%
O=c1c2cnc(N3CCOCC3)nc2ccn1-c1ccc(Cl)c(Cl)c1 | 12.3%
Cc1[nH]ccc2c1[nH]c1cc(=O)ccc12 | 90.6% (active)
Cc1ccc(OCc2cc(C(=O)N3CCC(C(=O)c4ccccc4)CC3)no2)cn1 | inactive
O=C(Nc1cccc(-c2ccc(F)cc2)c1)C1CCCN(C2CCSCC2)C1 (stereo not given) | 86.7% (active)
O=[N+]([O-])C1=C(Nc2ccc(-c3ccccc3)cc2)CS(=O)(=O)C1 | 95.9% (active)

Structure (SMILES) | inhibition
COC(=O)c1cc(-c2ccc(OC)cc2)on1 | 30.9%
CCCc1oc2cc(O)ccc2c(=O)c1Oc1ccccc1 | 80.2% (active)
c1ccc(-c2cc(-c3ccccc3)on2)cc1 | 46.9%
CCC1CCC(=NNC(=O)c2ccc(COc3ccccc3)cc2)CC1 (stereo not given) | 97.1% (active)
COc1ccc(CN(C)C(=O)Nc2ccc(C)cc2)c(OC)c1 | -33.2%
Cc1cc(=O)[nH]c(-n2nc(C3CC3)cc2NC(=O)COc2ccc(F)cc2)n1 | 99.9% (active)
O=c1c(Cl)c(Oc2ccccc2)cnn1Cc1ccccc1 | 24.6%
c1cc2c(c(-c3cccc4[nH]ccc34)c1)CCNC2 | 73.2% (active)
O=C(NN=Cc1ccc(F)cc1)c1cc(C23CC4CC(CC(C4)C2)C3)[nH]n1 | 10.7%
NC(=O)CSc1ccc(-c2cccc(CN3CCOCC3)c2)cc1 | 54.4% (active)
O=C(Nc1cc(F)c(N2CCCC2)c(F)c1)C1CC1c1cccnc1 (stereo not given) | 32.7%
CC(C)CCNC(=O)Cc1csc(SCc2ccc(Cl)cc2)n1 | 68.8% (active)
CC(C)c1cc(=O)[nH]c(-n2nc(-c3cccs3)cc2NC(=O)CCc2ccccc2)n1 | 19.2%
FC(F)(F)c1nc2n(n1)C(c1ccc(Cl)cc1)C1=C(N2)c2ccccc2SC1 (stereo not given) | 36.9%
CCOC(=O)c1ccc(N2CN=c3sc(=Cc4ccccc4)c(=O)n3C2)cc1 | 88.9% (active)
Cc1ccc(-c2ncc(C(=O)NC(C)C)s2)c(C)c1 | 61.8% (active)
CC(C)CC1NC(=O)C(CCCN)NC(=O)C(C(C)C)NC(=O)C2CCCN2C(=O)C(Cc2ccccc2)NC(=O)C(CC(C)C)NC(=O)C(CCCN)NC(=O)C(C(C)C)NC(=O)C2CCCN2C(=O)C(Cc2ccccc2)NC1=O (stereo not given) (cyclo(FPV[Orn]LFPV[Orn]L); configuration not given here) | 46.4%
O=C(C=Cc1ccc2c(c1)OCO2)c1ccc(Br)cc1 | -39.3%
CCN1CCN(Cc2ccc(-c3cc4c(N[C@H](C)c5ccccc5)ncnc4[nH]3)cc2)CC1 | 16.6%
COc1cc(C(=O)NC2CCOc3ccccc32)cc2c1OCCO2 (stereo not given) | 41.9%
CN(Cc1ccc2cccc(O)c2n1)Cc1noc(C2CCC2)n1 | 98.5% (active)
Clc1ccc(-c2cnnc(N3CCC(c4ccncc4)CC3)n2)cc1 | 21.9%
[O-]/[N+](Cc1ccccc1)=N/OCc1ccccc1 | 83.2% (active)
Cc1ccccc1Cn1c(C)c(C(=O)NCc2ccccc2C(F)(F)F)sc1=O | 65.1% (active)
COc1ccc(CC(=O)N2CCC(c3nc(-c4ccc(C(F)(F)F)cc4)no3)CC2)cc1 | 76.9% (active)

Structure (SMILES) | inhibition
CCC(C)(C)C1CCC(NC(=O)c2cccc(-n3cnnn3)c2)CC1 (stereo not given) | 24.6%
O=C(NCc1ccc(S(=O)(=O)N2CCCCC2)cc1)NCc1cccc(C(F)(F)F)c1 | 91.4% (active)
N[C@H](C(=O)O)[C@@H]1CC(Cl)=NO1 | 91.8% (active)
c1cc2cc(CNc3nc(NCC4CC4)nc4ccsc34)ccc2o1 | 76.9% (active)
NC(=O)c1cccc(COc2cc(Cl)cc(Cl)c2)c1 | 49.7%
Cc1cc(Br)ccc1NC(=O)c1ccc([N+](=O)[O-])o1 | 38.1%
COCC(C)C1CCN(C(=O)CC23CC4CC(CC(C4)C2)C3)CC1 (stereo not given) | -13.6%
COCCn1c(SC(C)C)nc2ccc(Br)cc2c1=O | -18.7%
CC(C)(C)c1cc(/C=C(\C#N)C(N)=S)cc(C(C)(C)C)c1O | 102% (active)
Cc1cc(NC(=O)c2cc(CC(C)C)on2)no1 | 47.4%
O=C(Cc1cc(-c2ccc(Cl)cc2)on1)NCCC1=CCCCC1 | 37.4%
CC(=O)NS(=O)(=O)c1ccc(N)cc1 | 60.2% (active)
C(=Nc1ccc(C23CC4CC(CC(C4)C2)C3)cc1)c1ccncc1 | -6.32%
O=C1C(=Cc2cccs2)CCC1=Cc1cccs1 | 103% (active)
FC(F)Oc1ccc(NC(=S)Nc2ccc3cn[nH]c3c2)cc1 | -5.27%
COc1cc(C(=O)Nc2cc(Cl)ccc2N2CCSCC2)ccc1C | 12.9%
CCNC(=O)c1cc(Oc2ccc(C)cc2Br)ccn1 | 89.2% (active)
O=C(CCc1ccccc1)C1CCCN(Cc2nc(CC3CC3)no2)C1 (stereo not given) | inactive
CCCc1cc(=O)oc2cc(OC(C)C)c(Cl)cc12 | 23.5%
COc1cccc(C(=O)Nc2cc(-c3cccs3)nn2-c2nc(C)c(C)c(=O)[nH]2)c1OC | -24.6%
COc1cccc(-c2ccccc2NC(=O)C2CCN(CC(C)c3ccccc3)CC2)c1 (stereo not given) | 74.2% (active)
O=C1C2=C(Nc3ccccc3SC2c2cccs2)c2ccccc21 (stereo not given) | 21.4%
O=C(c1cc2cc(Cl)ccc2o1)N1CCN(S(=O)(=O)c2ccccc2Cl)CC1 | 42.3%
O=C(Nc1cccc(-c2cccc(Cl)c2)c1)C1CCN(C(=O)C2CC=CCC2)CC1 (stereo not given) | 81.6% (active)
CCOC(=O)C(C#N)=NNc1sc(C(=O)OCC)c(C)c1C(=O)OCC | -20.8%

— PubChem BioAssay AID1259343 (VanderVen Lab, College of Veterinary Medicine, Cornell …, 2017)
